Experimental findings from PubChem BioAssay (NCATS) are described below.

Unmarked numbers belong to inactive results. Results filed as inconclusive are left out. Calls of active or inactive are those of the source. Unless noted, the call rests on the fitted dose curve; in most records, active means well fitted curve in the direction sought with a large enough effect; inconclusive means small, poorly fitted or top-dose-only effect, or another doubt; inactive means no such curve, though single readings can be large; an effect the other way counts as inactive or inconclusive.

The target of assay [1] is Lysosomal acid glucosylceramidase (Homo sapiens) (UniProt P04062). As to the kind of experiment: Glucocerebrosidase-p2 (AID 348; in the data active means potency below about 10 µM; further: potency means the concentration at half of the fitted maximal effect). The following applies: purified GBA, blue fluorogenic substrate, 40 min. Summed up:
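Compounds titrated from 0.6 nM upwards against 0.2 nM enzyme in pH 5.9 citric acid/KH2PO4, taurocholate, tween-20; blue fluorogenic substrate 80 uM, 40 min room temperature, stopped and read Ex 365/Em 440 for AC50.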

A short description of assay [2]: AP1 Signaling Pathway (AID 357; active means well fitted curve in either direction with a large enough effect, not every such curve was filed as active;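 further: ME-180 reporter cells stimulated with EGF at its EC50 level; on the % scale 0 is the no-effect control and ±100 the full control effect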). The following applies: ME-180 AP-1-bla reporter, EGF-induced, beta-lactamase ratio, 5 h; at 7.69 µM (top of the series) unless noted. Summed up:
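First, ME-180 AP-1-bla cells were cultured overnight at 37 °C in low-serum Opti-MEM. Next, titrated compounds with EC50 EGF were incubated 5 hours. Finally, CCF4 was added for 2.5 hours and the 460/530 nm ratio recorded.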

Assay [3] has as its target Cytochrome P450 1A2 (Homo sapiens) (UniProt P05177). Description: p450-cyp1a2 (AID 410; calls by dose curve; further: potency means the concentration at half of the fitted maximal effect;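 on activity change, negative = inhibition: -100% = full effect of reference inhibitor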). The procedure, abridged: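 20nM CYP1A2 with 100uM Luciferin-ME (at Km) in 100mM KPO4; compound preincubated 10 min, NADPH regeneration added, 60 min at room temperature. Luciferin quantified by luminescence after detection reagent; normalized to 57 uM furafylline.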
Assay [4] in a line: Stat Signaling Pathway (AID 446; active means well fitted curve in either direction with a large enough effect, not every such curve was filed as active;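 further: ME-180 cervical cancer cells given 40 pM IL-6 alongside compound; SIE-controlled beta-lactamase reporter measured as 460/530 nm FRET emission ratio; on the % scale 0 is the no-effect control and ±100 the full control effect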). Summed up:
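ME-180 cells carrying a SIE-driven beta-lactamase reporter are stimulated with 40 pM IL-6 for 5 h at 37C in the presence of compound. The 460/530 nm FRET substrate ratio is read after 2.5 h at RT. Data are normalised to 300 pM IL-6 and to 125 nM JAK inhibitor controls.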

Assay [5] has as its target Glucocorticoid receptor (Homo sapiens) (UniProt P04150). As to the kind of experiment: GR-GFP Redistribution (AID 450;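 active means compounds whose dose series gives a full or clear partial fitted curve of increased nuclear translocation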; further: potency means the concentration at half of the fitted maximal effect). The following applies: U2OS GR-GFP nuclear translocation, laser cytometry, 2 h.
The target is the same in assay [6]. As to the kind of experiment: GR-EFC Redistribution (AID 451; calls by dose curve; further: potency means the concentration at half of the fitted maximal effect). The following applies: CHO-K1 GR-EFC translocation, beta-gal luminescence, 2 h. The procedure, abridged: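 CHO-K1 cells expressing nuclear EA and GR-ED fragments of b-gal; compounds titrated up to 46 uM final, 2 h at 37 C. GR nuclear translocation read as complemented b-gal luminescence after 1 h RT detection.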

The target of assay [7] is Mitogen-activated protein kinase 10 (Mus musculus) (UniProt Q61831). Description: JNK3 AlphaScreen Assay (AID 530; active means well fitted curve in either direction with a large enough effect, not every such curve was filed as active;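 further: kinase came from lysate of stimulated human HepG2 cells; signal reports phosphorylation of biotinylated GST-cJun 1-79 at Ser73 with 10 µM ATP; on the % scale 0 is the no-effect control and ±100 the full control effect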). Summed up:
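Pre-activated (IL-1β/TNFα) JNK3 in HepG2 lysates phosphorylates biotin-GST-cJun(1-79), 10 uM ATP; anti-phospho-cJun(Ser73) AlphaScreen read at room temperature, pH 7.6 Tris buffer. Compounds pre-incubated 15 min as titrations.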

The target in assay [8] is Cytochrome P450 3A4 (Homo sapiens) (UniProt P08684). Description: qHTS Assay for Activators of Cytochrome P450 3A4 (AID 885). Further: nearly all actives have a fitted effect of over 65% in size. Summed up:
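Human CYP3A4 (20 nM) with Luciferin-PPXE at 25 uM (its KM) in 200 mM KPO4; 10 min compound preincubation, then NADPH regeneration and 60 min reaction at RT. Luciferin read by luminescence; normalized to 57 uM ketoconazole full inhibition.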

Assay [9] concerns the target Cytochrome P450 2D6 (Homo sapiens) (UniProt P10635). Description: qHTS Assay for Inhibitors and Substrates of Cytochrome P450 2D6 (AID 891). Further: potency means the concentration at half of the fitted maximal effect; nearly all actives have a fitted effect of over 60% in size. Summed up: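 Human CYP2D6 (5 nM) with 30 uM Luciferin-ME EGE (at Km) in 100 mM KPO4, compound preincubated 10 min, then NADPH regeneration system for 60 min at room temperature. Luciferin read by luminescence; normalized to 1.43 uM quinidine.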

Assay [10] addresses Cytochrome P450 2C19 (Homo sapiens) (UniProt P33261). As to the kind of experiment: qHTS Assay for Inhibitors and Substrates of Cytochrome P450 2C19 (AID 899). Further: potency means the concentration at half of the fitted maximal effect; nearly all actives have a fitted effect of over 60% in size. The procedure, abridged: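 Signal comes from luciferase acting on luciferin released by CYP2C19-mediated hydroxylation of Luciferin-H EGE, 10uM (KM). Assay mix: 5nM enzyme, 50mM KPO4; 60 min at 37C with NADPH regeneration. Data normalized against 57uM ketoconazole.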

Assay [11] has as its target Dual specificity protein kinase CLK4 (Homo sapiens) (UniProt Q9HAZ1). Description: qHTS Assay for Inhibitors of CDC-like Kinase 4 (Kinase-Glo Assay) (AID 1770). Further: nearly all actives have a fitted effect of over 65% in size. Further: potency means the concentration at half of the fitted maximal effect. The procedure, abridged: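 Luminescent ATP-depletion read-out (Kinase-Glo) after 4.5 h room-temperature reaction of Clk4 (25 nM final) with RS peptide (100 uM) and ATP (1 uM), pH 7.5 Tris buffer with MgCl2 and DTT.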

Assay [12] has the same target. Description: qHTS Assay for Inhibitors of CDC-like Kinase 4 (ADP-Glo Assay) (AID 1771). Further: nearly all actives have a fitted effect of over 70% in size. Further: potency means the concentration at half of the fitted maximal effect. Summed up: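 25 nM Clk4 with 100 uM RS repeat peptide and 1 uM ATP (final) in buffer with 2 mM MgCl2, 0.5 mM EGTA, 2.5 mM DTT, 0.01% Triton X-100; 1 h at room temperature; ADP-Glo luminescence for ADP formed.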
The target of assay [13] is Ubiquitin carboxyl-terminal hydrolase 1 (Homo sapiens) (UniProt O94782). As to the kind of experiment: Inhibitors of USP1/UAF1: Pilot qHTS (AID 504865). Further: nearly all actives have a fitted effect of over 35% in size. Further: potency means the concentration at half of the fitted maximal effect. Summed up:
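Deubiquitinase activity followed as kinetic rhodamine fluorescence release from 150 nM Ub-Rho. 1 nM USP1/UAF1 with compound, after 15 min room-temperature preincubation, in HEPES pH 7.8 buffer containing TCEP, EDTA, BSA and Tween-20.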

Assay [14] is described as follows: NFAT Signaling Pathway (AID 444; active means well fitted curve in either direction with a large enough effect, not every such curve was filed as active;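 further: carbachol stimulus at about its EC50 of 1 µM final; on the % scale 0 is the no-effect control and ±100 the full control effect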). As to conditions: Jurkat NFAT-bla M1, carbachol, beta-lactamase ratio, 5 h; at 7.69 µM (top of the series) unless noted. Summed up: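 Jurkat cells with NFAT-driven β-lactamase reporter and co-expressed M1 receptor, stimulated with carbachol (final 1 uM, ~EC50), compound titration, 5 h at 37 °C. CCF4 loaded 1 h at RT; 460/530 nm ratio gave %activity and AC50.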

Assay [15] has as its target 3',5'-cyclic-AMP phosphodiesterase 4B (Homo sapiens) (UniProt Q07343). Description: qHTS Assay for Inhibitors of PDE-IV (AID 607; active means well fitted activation curve with a large enough effect in the main read-out, with a control signal flat, not every such curve was filed as active; further: % of control where 0% means no effect). The procedure, abridged:
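HEK293 ACTOne cells with CNG channel (1000/well), endogenous PDE4; membrane potential dye, compounds up to 22.9 uM final. Fluorescence Ex 535/Em 590; RO 20-1724 (100 uM final) as reference.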

A short description of assay [16]: qHTS Assay for Identification of Small Molecule Agonists for Hypoxia Response Element Signaling Pathway (AID 914; active means well fitted activation curve with a large enough effect in the signal ratio, with a control signal flat, not every such curve was filed as active; the % refers to the signal ratio; further: potency means the concentration at half of the fitted maximal effect). The following applies: ME-180 (cervical carcinoma) HRE-bla reporter, beta-lactamase ratio, CoCl2, 17 h; activation: active compounds read high. Summed up: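 AC50 values come from titration-series %Activity, taken as the 460/530nm ratio of CCF4 fluorescence (excitation 405nm). CellSensor HRE-bla ME-180 cells were treated 17 hours at 37 C with compound plus an EC50 level of CoCl2.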

The target in assay [17] is Dual specificity protein kinase CLK4 (Homo sapiens) (UniProt Q9HAZ1). As to the kind of experiment: qHTS Assay for Inhibitors of CDC-like Kinase 4 (ADP-FP Assay) (AID 1795).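 Further: recombinant human CLK4 phosphorylating RS repeat peptide at 1 µM ATP; on the % scale 0 is the no-effect control and ±100 the full control effect; nearly all actives have a fitted effect of over 60% in size.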 Summed up: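 Kinase activity was measured as ADP production using Transcreener orange tracer (4 nM) and ADP antibody (1 ug/mL) fluorescence polarization, with ADP calculated from a calibration curve. The 1 h reaction contained 6.25 nM Clk4, 1 uM ATP and 100 uM RS peptide at pH 7.5 with Mg2+.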

Assay [18] addresses Cytochrome P450 3A4 (Homo sapiens) (UniProt P08684). Description: qHTS Assay for Inhibitors and Substrates of Cytochrome P450 3A4 (AID 884). Further: potency means the concentration at half of the fitted maximal effect; nearly all actives have a fitted effect of over 50% in size. Summed up: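 20 nM human CYP3A4 with 25 uM Luciferin-PPXE (at KM) in 200 mM KPO4, preincubated 10 min with compound; NADPH regeneration started a 60 min RT reaction. Luciferin detected by luminescence, normalized to 57 uM ketoconazole as full inhibition.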

Sequence of Cytochrome P450 3A4 (Homo sapiens) (P08684 whole entry, looked up): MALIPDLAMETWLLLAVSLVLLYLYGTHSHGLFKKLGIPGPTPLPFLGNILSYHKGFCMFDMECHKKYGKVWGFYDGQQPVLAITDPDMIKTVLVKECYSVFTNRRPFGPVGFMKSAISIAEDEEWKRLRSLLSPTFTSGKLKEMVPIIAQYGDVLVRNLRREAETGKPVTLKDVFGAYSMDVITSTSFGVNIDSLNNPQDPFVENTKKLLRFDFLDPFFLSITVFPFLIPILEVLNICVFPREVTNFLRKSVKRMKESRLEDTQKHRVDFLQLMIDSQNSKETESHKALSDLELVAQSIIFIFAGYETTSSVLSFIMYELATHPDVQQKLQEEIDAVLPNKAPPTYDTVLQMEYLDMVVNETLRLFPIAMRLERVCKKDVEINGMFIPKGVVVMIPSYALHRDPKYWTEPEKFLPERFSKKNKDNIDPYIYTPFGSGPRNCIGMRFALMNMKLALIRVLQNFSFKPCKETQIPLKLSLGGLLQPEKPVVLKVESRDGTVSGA
Sequence of Dual specificity protein kinase CLK4 (Homo sapiens) (Q9HAZ1 whole entry, looked up): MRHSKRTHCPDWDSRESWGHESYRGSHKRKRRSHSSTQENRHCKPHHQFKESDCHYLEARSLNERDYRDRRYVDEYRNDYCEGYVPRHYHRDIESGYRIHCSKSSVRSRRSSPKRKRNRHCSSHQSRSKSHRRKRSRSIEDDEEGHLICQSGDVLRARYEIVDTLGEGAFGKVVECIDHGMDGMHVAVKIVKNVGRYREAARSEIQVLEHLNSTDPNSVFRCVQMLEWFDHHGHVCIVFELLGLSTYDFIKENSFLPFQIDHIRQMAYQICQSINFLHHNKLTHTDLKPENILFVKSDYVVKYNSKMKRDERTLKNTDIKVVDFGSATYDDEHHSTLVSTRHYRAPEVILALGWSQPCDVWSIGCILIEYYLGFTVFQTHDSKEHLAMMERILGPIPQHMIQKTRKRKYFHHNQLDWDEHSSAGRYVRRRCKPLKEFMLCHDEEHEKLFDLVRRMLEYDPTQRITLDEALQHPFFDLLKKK
Sequence of Lysosomal acid glucosylceramidase (Homo sapiens) (P04062 whole entry, looked up): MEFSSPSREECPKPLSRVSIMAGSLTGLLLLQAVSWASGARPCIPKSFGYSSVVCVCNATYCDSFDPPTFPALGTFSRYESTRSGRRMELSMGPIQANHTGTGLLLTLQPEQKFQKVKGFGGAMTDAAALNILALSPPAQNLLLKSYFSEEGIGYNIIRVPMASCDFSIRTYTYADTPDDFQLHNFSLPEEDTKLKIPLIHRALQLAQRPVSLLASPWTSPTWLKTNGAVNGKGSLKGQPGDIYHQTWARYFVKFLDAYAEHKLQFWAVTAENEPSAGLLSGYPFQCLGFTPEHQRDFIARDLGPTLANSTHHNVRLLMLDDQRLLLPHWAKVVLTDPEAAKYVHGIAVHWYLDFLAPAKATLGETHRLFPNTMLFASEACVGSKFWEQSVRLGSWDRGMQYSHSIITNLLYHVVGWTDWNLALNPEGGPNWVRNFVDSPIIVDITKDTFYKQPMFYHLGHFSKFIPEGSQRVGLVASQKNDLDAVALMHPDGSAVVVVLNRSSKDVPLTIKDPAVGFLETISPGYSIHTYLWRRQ
Sequence of Ubiquitin carboxyl-terminal hydrolase 1 (Homo sapiens) (O94782 whole entry, looked up): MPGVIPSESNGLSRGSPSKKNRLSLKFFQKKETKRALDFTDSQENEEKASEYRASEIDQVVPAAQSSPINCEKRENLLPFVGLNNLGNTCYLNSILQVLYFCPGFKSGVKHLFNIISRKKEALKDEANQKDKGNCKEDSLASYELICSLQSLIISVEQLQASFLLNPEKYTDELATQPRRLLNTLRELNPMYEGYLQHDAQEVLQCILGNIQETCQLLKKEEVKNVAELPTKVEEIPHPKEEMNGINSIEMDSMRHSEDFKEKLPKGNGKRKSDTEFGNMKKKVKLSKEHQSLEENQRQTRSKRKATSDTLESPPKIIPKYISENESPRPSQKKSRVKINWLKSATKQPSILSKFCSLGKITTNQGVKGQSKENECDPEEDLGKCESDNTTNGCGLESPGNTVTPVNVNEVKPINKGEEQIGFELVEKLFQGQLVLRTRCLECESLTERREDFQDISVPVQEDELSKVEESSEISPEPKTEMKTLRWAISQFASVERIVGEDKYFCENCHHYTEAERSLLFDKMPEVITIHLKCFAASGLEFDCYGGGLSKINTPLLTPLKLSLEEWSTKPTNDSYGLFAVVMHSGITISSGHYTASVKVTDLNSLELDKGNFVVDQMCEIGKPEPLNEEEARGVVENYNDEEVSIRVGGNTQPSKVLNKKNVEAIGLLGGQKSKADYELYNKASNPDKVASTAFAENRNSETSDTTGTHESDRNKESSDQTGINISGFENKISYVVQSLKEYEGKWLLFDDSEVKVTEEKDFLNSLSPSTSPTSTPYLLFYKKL
Sequence of 3',5'-cyclic-AMP phosphodiesterase 4B (Homo sapiens) (Q07343 whole entry, looked up): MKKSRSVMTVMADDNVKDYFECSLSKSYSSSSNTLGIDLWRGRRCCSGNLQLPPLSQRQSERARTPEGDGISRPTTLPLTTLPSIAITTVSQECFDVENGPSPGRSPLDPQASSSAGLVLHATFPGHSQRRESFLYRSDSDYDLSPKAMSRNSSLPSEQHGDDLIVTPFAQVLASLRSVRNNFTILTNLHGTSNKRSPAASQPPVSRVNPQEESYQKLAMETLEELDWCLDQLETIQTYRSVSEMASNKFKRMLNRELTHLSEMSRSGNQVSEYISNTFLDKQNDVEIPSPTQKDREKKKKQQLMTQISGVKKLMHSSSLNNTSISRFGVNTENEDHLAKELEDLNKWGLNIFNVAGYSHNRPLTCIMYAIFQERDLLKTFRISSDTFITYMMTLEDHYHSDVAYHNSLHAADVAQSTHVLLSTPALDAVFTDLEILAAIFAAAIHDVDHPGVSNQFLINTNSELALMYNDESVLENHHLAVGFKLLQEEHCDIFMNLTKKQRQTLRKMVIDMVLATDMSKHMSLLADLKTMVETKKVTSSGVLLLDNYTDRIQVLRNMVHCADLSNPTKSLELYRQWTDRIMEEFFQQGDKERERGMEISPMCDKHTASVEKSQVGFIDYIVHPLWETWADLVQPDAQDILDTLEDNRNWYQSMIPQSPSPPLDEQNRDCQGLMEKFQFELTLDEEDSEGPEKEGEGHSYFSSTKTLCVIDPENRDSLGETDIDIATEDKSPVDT
Sequence of Cytochrome P450 1A2 (Homo sapiens) (P05177 whole entry, looked up): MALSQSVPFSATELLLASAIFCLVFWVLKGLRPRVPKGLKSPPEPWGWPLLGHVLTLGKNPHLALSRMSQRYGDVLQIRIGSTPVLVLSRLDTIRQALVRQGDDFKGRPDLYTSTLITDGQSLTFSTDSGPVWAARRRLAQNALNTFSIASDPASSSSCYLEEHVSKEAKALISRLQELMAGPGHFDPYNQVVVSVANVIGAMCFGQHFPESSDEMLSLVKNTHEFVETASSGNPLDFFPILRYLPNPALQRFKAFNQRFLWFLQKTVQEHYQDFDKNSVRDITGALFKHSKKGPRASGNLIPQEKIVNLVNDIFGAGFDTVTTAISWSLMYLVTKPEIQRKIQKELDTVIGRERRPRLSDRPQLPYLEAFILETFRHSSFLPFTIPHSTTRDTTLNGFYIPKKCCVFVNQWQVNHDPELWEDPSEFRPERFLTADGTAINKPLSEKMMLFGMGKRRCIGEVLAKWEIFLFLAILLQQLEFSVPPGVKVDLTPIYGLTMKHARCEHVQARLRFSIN
Sequence of Glucocorticoid receptor (Homo sapiens) (P04150 whole entry, looked up, the tested form may be a part): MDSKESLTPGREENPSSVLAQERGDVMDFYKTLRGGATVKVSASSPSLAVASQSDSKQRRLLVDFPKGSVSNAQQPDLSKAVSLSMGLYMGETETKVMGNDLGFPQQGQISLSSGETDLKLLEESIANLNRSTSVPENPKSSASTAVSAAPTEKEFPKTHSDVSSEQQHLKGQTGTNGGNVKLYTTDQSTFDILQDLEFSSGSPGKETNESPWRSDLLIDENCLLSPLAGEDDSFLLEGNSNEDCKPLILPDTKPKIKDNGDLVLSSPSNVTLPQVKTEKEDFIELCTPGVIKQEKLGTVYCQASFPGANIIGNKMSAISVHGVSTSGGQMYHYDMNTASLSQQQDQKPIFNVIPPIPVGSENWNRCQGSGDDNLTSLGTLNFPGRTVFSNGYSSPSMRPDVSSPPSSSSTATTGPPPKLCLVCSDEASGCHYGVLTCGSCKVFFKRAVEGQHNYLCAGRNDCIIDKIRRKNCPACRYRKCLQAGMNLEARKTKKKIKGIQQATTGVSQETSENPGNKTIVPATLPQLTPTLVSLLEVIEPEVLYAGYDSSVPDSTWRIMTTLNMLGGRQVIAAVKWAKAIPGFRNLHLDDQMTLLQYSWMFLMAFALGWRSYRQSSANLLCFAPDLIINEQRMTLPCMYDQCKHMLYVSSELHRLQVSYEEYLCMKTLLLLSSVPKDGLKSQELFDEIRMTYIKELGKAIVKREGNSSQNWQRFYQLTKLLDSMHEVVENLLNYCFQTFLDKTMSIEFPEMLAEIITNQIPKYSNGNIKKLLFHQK
Sequence of Cytochrome P450 2D6 (Homo sapiens) (P10635 whole entry, looked up): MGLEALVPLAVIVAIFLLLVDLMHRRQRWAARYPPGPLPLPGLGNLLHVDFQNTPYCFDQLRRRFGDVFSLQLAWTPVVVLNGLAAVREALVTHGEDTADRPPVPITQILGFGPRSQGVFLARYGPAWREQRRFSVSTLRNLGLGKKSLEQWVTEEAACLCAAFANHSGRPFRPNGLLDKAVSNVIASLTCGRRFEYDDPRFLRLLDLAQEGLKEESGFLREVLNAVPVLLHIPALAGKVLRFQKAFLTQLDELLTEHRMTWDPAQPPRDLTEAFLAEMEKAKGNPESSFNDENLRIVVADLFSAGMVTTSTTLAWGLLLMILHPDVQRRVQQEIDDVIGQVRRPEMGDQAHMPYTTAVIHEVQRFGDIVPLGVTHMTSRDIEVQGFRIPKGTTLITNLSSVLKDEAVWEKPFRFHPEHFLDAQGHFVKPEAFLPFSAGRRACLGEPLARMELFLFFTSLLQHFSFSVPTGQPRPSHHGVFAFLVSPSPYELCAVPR

As for `CN(Cc1ccco1)c1nc(-c2ccccc2C(F)(F)F)nc2ccccc12`, the Potency is more than 11.4 µM in [1]; 2 µM (active) in assay [3]; more than 46 µM in [5]; more than 46 µM in assay [6]; 7.94 µM (active) in assay [9]; 7.94 µM (active) in assay [10]. The Potency in assay [11] is 20 µM (active); in assay [12] it was 28.2 µM (active); in assay [13], 28.2 µM (active). Moreover, in [2], the activity change, negative = inhibition was 23.8%. The result in assay [4] and in assay [8] was inactive. Besides, in assay [7], the Potency entry is “inactive”.
Turning to `COc1ncc2nc(CCc3ccccc3)c(=O)n(-c3ccccc3)c2n1`, the Potency in [1] is more than 11.4 µM; in [3] it was 12.6 µM (active); in [5], more than 9.22 µM. In [14], the activity change, negative = inhibition was -14.3%. The molecule was called inactive in assay [4]. For the same molecule, the Potency result in [7], in assay [15], in [11], in assay [12] and in assay [13] was “inactive” throughout.
Take `COc1ccccc1-c1ccc2ncnc(N3CCNCC3)c2c1`: the Potency is more than 11.4 µM in assay [1]; more than 46 µM in assay [5]; more than 46 µM in assay [6]; 4.47 µM (active) in [11]; 14.1 µM (active) in assay [12]. Also, the figures for the activity change, negative = inhibition in assay [2] and in assay [14] were 4.97% and 5.04%, respectively. For the same molecule, the outcome in assay [4] was inactive. Besides, the Potency entry in assay [7], in assay [15] and in assay [13] was “inactive” each time.
Regarding `CN(C)c1ncc2nc(-c3ccccc3)c(=O)n(C)c2n1`, the results for the Potency in [3], in assay [5] and in assay [16] were 1 µM (active), more than 9.22 µM and 2.51 µM (active), respectively. The Potency result in assay [11], in assay [12], in [17] and in assay [13] was “inactive” each time.
Regarding `COc1ccccc1CNc1ncncc1-c1ccccc1C(F)(F)F`, the activity change, negative = inhibition in [2] is -7.72%; in assay [14] it was -21.7%. The Potency was 15.8 µM (active) in assay [3]; more than 46 µM in [6]; 0.0794 µM (active) in assay [18]; 2 µM (active) in assay [9]; 1.58 µM (active) in assay [10]. For the same molecule, the molecule was called inactive in assay [4] and in assay [8]. For the same molecule, the Potency result in [7], in assay [15], in assay [11], in assay [12] and in assay [17] was “inactive” throughout.
As for `N#CCCn1c(=O)c(-c2cccc(C#N)c2)nc2cnc(Oc3cccc(Cl)c3)nc21`, the Potency is more than 11.4 µM in [1], more than 9.22 µM in [5] and more than 46 µM in [6]. The activity change, negative = inhibition in assay [2] is -14.2%; in assay [14], -6.45%. For the same molecule, the Potency entry in assay [3], in assay [7], in [15], in assay [11], in [12] and in [13] was “inactive” in each case. Further, in assay [4], the call was inactive.
Consider `CN1CCN(c2ncnc3ccc(-c4cccc(C#N)c4)cc23)CC1`, for which the activity change, negative = inhibition in [2] was -0.311%; in [14], -4.66%. Besides, the Potency was 1.26 µM (active) in [3]; more than 46 µM in assay [5]; more than 46 µM in assay [6]; 15.8 µM (active) in assay [11]; 15.8 µM (active) in assay [12]. For the same molecule, the molecule was classed as inactive in assay [4] and in [8]. Besides, the Potency result in assay [7] and in [13] was “inactive” throughout.
